Bioassay records (PubChem)
Only some compounds are listed: those with a hit (about 9.9% of all), similar ones and a draw of the others.
KDM4E inh – inhibitors of human JMJD2E histone demethylase; JMJD2E catalytic domain, FDH-coupled NADH fluorescence (FDH is formaldehyde dehydrogenase); Potency, µM (titrated, usually from 57.1 µM), inactives show at the highest dose activity change, negative = inhibition, most hits filed as inhibitors; 230,000 tested, 1.6% active; AID 2147; active = well fitted inhibition curve with a large enough effect, not every such curve was filed as active; inconclusive = small, poorly fitted or top-dose-only effect, or another doubt; inactive = no such curve, though single readings can be large or run the other way;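 note: 0% = wells with enzyme and -100% = buffer wells without enzyme; nearly all actives have a fitted effect of over 50% in size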
ALDH1A1 inh – inhibitors of human aldehyde dehydrogenase 1A1; P00352; Purified ALDH1A1, NADH fluorescence, propionaldehyde substrate; Potency, µM (top dose mostly 75.3 µM), for inactives: at the highest dose activity, negative = inhibition, usual class: inhibitors; 220,000 tested, 7.3% active; AID 1030; active = well fitted inhibition curve with a large enough effect, not every such curve was filed as active; inconclusive = small, poorly fitted or top-dose-only effect, or another doubt; inactive = no such curve, though single readings can be large or run the other way;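 note: plate controls were no enzyme wells and a reference inhibitor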
Tau fibril ThT – tau fibrillization inhibition (ThT binding); P10636; recombinant tau K18 P301L, heparin-induced fibrillization, ThT fluorescence; Potency, µM (top dose mostly 57.4 µM), for inactives: at the highest dose activity, negative = inhibition, usual class: inhibitors; 270,000 tested, 2.1% active; note: nearly all actives have a fitted effect of over 55% in size
Target sequence (P10636 561-689 P618L limits assumed): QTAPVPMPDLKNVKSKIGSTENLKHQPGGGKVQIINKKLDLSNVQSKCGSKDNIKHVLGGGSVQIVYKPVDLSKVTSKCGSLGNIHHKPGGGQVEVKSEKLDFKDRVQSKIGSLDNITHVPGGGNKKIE
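Fibril formation assay: tau K18 P301L at 15 uM with trace Alexa 594 label, heparin inducer 20 uM, pH 7 sodium acetate buffer, 37 C for 6 hr; endpoint ThT signal.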
HPGD inh – HPGD (human) dehydrogenase inhibition | purified HPGD, NADH fluorescence kinetic, PGE2 substrate | Potency, µM, without a hit: at the highest dose activity change, negative = inhibition, usual class: inhibitors | P15428 | 150,000 tested, 4.3% active | AID 894; active = well fitted inhibition curve with a large enough effect, not every such curve was filed as active; inconclusive = small, poorly fitted or top-dose-only effect, or another doubt; inactive = no such curve, though single readings can be large or run the other way
Target sequence (P15428 whole entry, looked up): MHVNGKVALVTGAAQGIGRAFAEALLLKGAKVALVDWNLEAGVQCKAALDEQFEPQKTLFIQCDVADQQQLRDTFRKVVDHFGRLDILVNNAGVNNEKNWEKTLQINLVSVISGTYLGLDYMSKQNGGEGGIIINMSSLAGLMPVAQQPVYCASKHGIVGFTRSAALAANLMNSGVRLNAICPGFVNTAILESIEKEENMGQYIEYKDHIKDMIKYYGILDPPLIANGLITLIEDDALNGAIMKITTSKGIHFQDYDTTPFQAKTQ
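NADH formation kinetics: reaction with 30 uM PGE2 and 1 mM NAD+ (final), 20 nM enzyme, Tris-HCl pH 8 with Tween 20, after 15 min compound preincubation at room temperature. Fluorescence change, last versus first of five reads.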
Tau fluor counter – counter-screen for tau fibril formation inhibitors; AID 1463; Potency, µM (series often up to 57.7 µM), without a hit: top-dose activity change, negative = decrease; 280,000 tested, 0.93% active; tau K18 P301L (four-repeat tau fragment) Alexa594 fluorescence, heparin fibrillization; note: nearly all actives have a fitted effect of over 55% in size
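Human K18 P301L tau (15 uM unlabeled plus 0.24 uM Alexa 594-labeled, final) in 100 mM sodium acetate pH 7 was mixed with compound and 20 uM heparin and incubated 6 hr at 37 C.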
Tau fibril FP – tau fibrillization inhibition (FP); Potency, µM (titrated, usually from 57.7 µM), inactives show at the top dose activity, negative = inhibition, usual class: inhibitors; 280,000 tested, 0.39% active; K18 P301L tau heparin fibrillization, Alexa594 FP, 6 h; note: nearly all actives have a fitted effect of over 55% in size
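Compound effects on tau fibrillization are measured by Alexa 594 fluorescence polarization (ex 555, em 632 nm). K18 P301L tau is used at 15 uM with 0.24 uM labeled tracer, and 20 uM heparin induces aggregation over 6 hr at 37 C.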
* marks the source's active call; other numbers are inactive results; ? = inconclusive; . = no result shown; [ ] = remark or other dose. Unless noted, calls come from the whole dose curve; as a rule, active = well fitted curve in the direction sought with a large enough effect; inconclusive = small, poorly fitted or top-dose-only effect, or another doubt; inactive = no such curve, though single readings can be large; an effect the other way counts as inactive or inconclusive. Unless noted, % is set by controls: 0 for no effect and ±100 for the full control effect; potency is the fitted concentration of half-maximal effect.

SMILES	KDM4E inh	ALDH1A1 inh	Tau fibril ThT	HPGD inh	Tau fluor counter	Tau fibril FP
COc1ccccc1C(=O)NNC(=O)c1sccc1-n1cccc1	6%	-14%	1%	.	4%	2%
Cc1nnc(SCC2=C(C(=O)O)N3C(=O)C(NC(=O)C(C)n4nc(C(F)(F)F)cc4C)C3SC2)s1 (stereo not given)	?	?	?	.	-5%	-20%
C=CCOc1ccc(C2NC(=S)NC(c3ccccc3)=C2C(C)=O)cc1OC (stereo not given)	-1%	?	0%	.	3%	10%
O=C(Nc1cccs1)Nc1cc(C(F)(F)F)ccc1Cl	.	.	-14%	.	6.3µM*[quencher]	-3%
CCn1cnc2sc(-c3ccccc3)cc2c1=O	-25%	14µM*	-21%	-21%	-16%	-6%
N#C/C(=N\Nc1cccc(Cl)c1)C(=O)c1ccccc1	-3%	2%	10µM*	-17%	?	11%
CCOc1ccc(N/C=C/C(=O)c2ccc3ccccc3c2)c([N+](=O)[O-])c1	4%	-1%	1.1µM*	-3%	?	2%
Cc1nnc(SCC(=O)OC2CC(C)CCC2C(C)C)[nH]c1=O (stereo not given)	-1%	?	-14%	-6%	-6%	0%
COc1ccc(S(=O)(=O)NCCSCc2ccccc2C)cc1Br	-2%	25µM*	?	28µM*	?	0%
Brc1ccc2nc(N3CCN(c4ccccc4)CC3)sc2c1	9%	6%	?	.	-16%	?
O=C1c2ccccc2C(=O)N1CCCCSc1nc2ccccc2o1	-9%	?	-11%	25µM*	-21%	1%
Cn1c(C(=O)N2CCN(Cc3ccccc3)CC2)cc2c(=O)n(C)c3ccccc3c21	?	?	-15%	16µM*	-7%	1%
CCOC(=O)CC(=O)CSc1ncc(C(=O)OCC)c(N)n1	0%	22µM*	-5%	-28%	-2%	6%
Cc1cc(Cl)ccc1OCCCC(=O)OCC(N)=O	6%	5%	-3%	.	1%	1%
CCOC(=O)C1CCCN(c2cc(NCCCO)c([N+](=O)[O-])c3nonc23)C1 (stereo not given)	-1%	?	-7%	13µM*	13%	3%
NS(=O)(=O)c1ccc(CCNS(=O)(=O)c2cccc(C(=O)O)c2)cc1	-5%	.	-15%	.	-19%	1%
CC(C)c1ccc(Nc2cc(C(=O)NCCc3ccccc3)c3ccccc3n2)cc1	.	.	1%	.	?	1%
CCOC(=O)c1c(C)oc2nc(C)nc(NCc3ccc(OC)cc3OC)c12	.	.	?	.	-12%	2%
O=C(C1=C(O)C(=O)N(CCN2CCOCC2)C1c1ccccn1)c1cccs1 (stereo not given)	?	19µM*	?	-5%	-16%	-5%
CN(C)S(=O)(=O)c1cccc(NC(=O)COC(=O)c2ccc(Br)o2)c1	1%	3%	-8%	0%	-11%	-5%
CC(=O)Nc1ccc(S(=O)(=O)N2CCCc3ccccc32)cc1	9%	-7%	1%	-13%	-14%	-11%
Cc1ccc2nc(-c3c[nH]c4ccccc34)c(Nc3ccccc3C)n2c1	.	.	2%	.	?	11%
CCOCC(=O)Nc1ccc2c(c1)OCCO2	-3%	?	0%	14µM*	5%	5%
Cc1ccc(NCC(O)C(O)C(O)CO)cc1C (stereo not given)	-10%	10%	-12%	-4%	-5%	-9%
Cc1ncc(CO)c(/C=N/NC(=S)Nc2ccc(Cl)c(Cl)c2)c1O	?	?	?	.	25µM*[quencher]	-3%
COCCn1c(SCc2cc(C(C)=O)ccc2OC)nc2cc(Cl)ccc2c1=O	-4%	18µM*	?	-3%	-24%	12%
CCN1CCN(c2nc3c(c(=O)[nH]c(=O)n3C)n2CCSc2nc3ccccc3s2)CC1	-5%	7%	-3%	-7%	-4%	-8%
